Bioassay records: PubChem BioAssay, National Center for Advancing Translational Sciences (NCATS)
Compounds with a hit are over-represented: about 17% of the library has one in this group of screens.
HepG2 tox = qHTS for Inhibitors of TGF-b: Cytotox Counterscreen. HepG2 CAGA-GFP viability, ATP luminescence, 18 h. Potency, µM (titrated, usually from 46.1 µM), without a hit: at the top dose activity change, negative = cytotoxicity, actives largely listed as cytotoxic. hit rate 0.76% among 410,000
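CellTiter-Glo luminescence gave cytotoxicity after 18 hours at 37 degrees C. The cells were HepG2 CAGA-GFP in 1% FBS DMEM, stimulated with 500 pg/mL TGF-beta after compound addition. %Activity was normalised to no-cell wells (complete cell-killing) and DMSO (no toxicity), and curves were fitted and classified.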
DT40 TDP1 no CPT = qHTS for Inhibitors of human tyrosyl-DNA phosphodiesterase 1 (TDP1): qHTS in cells in absence of CPT; DT40 Tdp1-/- hTDP1 cells, no CPT, ATP luminescence, 48 h; Potency, µM (top dose mostly 46.2 µM), without a hit: top-dose activity change, negative = growth inhibition, actives largely listed as inhibitors; hit rate 15% among 420,000; AID 686978, 2013; also: % is scaled to controls: 0 for no effect and ±100 for the full control effect; nearly all actives have a fitted effect of over 55% in size
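Growth of hTDP1-complemented DT40 Tdp1-knockout cells is measured by ATP luminescence after at least 48 hr compound exposure at 37 °C, with DMSO substituting for the 20 nM CPT used in the parallel screen.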
HT1080NT lethal = qHTS for induction of synthetic lethality in tumor cells producing 2HG: qHTS for the HT-1080-NT fibrosarcoma cell line; HT-1080-NT fibrosarcoma viability, CellTiter-Glo ATP luminescence, 48 h; Potency, µM (titrated, usually from 46.1 µM), for inactives: at the top dose activity, negative = less viability, usual class: cytotoxic; hit rate 1.6% among 360,000; AID 686970, 2013;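 also: NT is the 2HG producing partner of a matched IDH1 knockdown line; 0% = DMSO-treated cells and -100% = media-only wells without cells; nearly all actives have a fitted effect of over 55% in size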
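750 cells/well, RPMI + 5% FBS; 2 h settle, compound pin-transfer, 48 h at 37 degrees C. CellTiter-Glo 10 min RT, luminescence. Normalized to DMSO and media-only wells.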
HT1080 IDH1KD tx = qHTS for induction of synthetic lethality in tumor cells producing 2HG: qHTS for the HT-1080-IDH1KD cell line | Potency, µM (series often up to 46.1 µM), for inactives: at the top dose activity, negative = toxicity, most hits filed as cytotoxic | hit rate 2% among 360,000 | HT-1080 IDH1 knockdown viability, ATP luminescence, 48 h;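 also: 0% = DMSO wells and -100% = cell-free medium wells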
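Using the IDH1-knockdown HT-1080 line run in the same batch and compound series as the NT line, viability after 48 h at 37 °C was determined by CellTiter-Glo luminescence and expressed as % activity.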
DT40 TDP1 CPT = qHTS for Inhibitors of human tyrosyl-DNA phosphodiesterase 1 (TDP1): qHTS in cells in presence of CPT; chicken DT40 Tdp1-/-;hTDP1 cells + 20 nM CPT, ATP luminescence, 48 h; Potency, µM (highest dose often 46.2 µM), without a hit: at the top dose activity change, negative = growth inhibition, actives largely listed as inhibitors; hit rate 12% among 420,000; also: % is scaled to controls: 0 for no effect and ±100 for the full control effect; nearly all actives have a fitted effect of over 55% in size
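Cell growth measured by CellTiter-Glo luminescence after a minimum 48 h, 37 C compound exposure with 20 nM CPT in Tdp1-knockout DT40 cells stably expressing hTDP1, seeded 400/well; qHTS titration format.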
TGFb SMAD3 inh = qHTS for Inhibitors of TGF-b | AID 588855, 2011 | Potency, µM (doses to about 46.1 µM), for inactives: at the highest dose activity, negative = inhibition, most hits filed as inhibitors | HepG2 CAGA-GFP TGF-b/SMAD3 reporter, GFP fluorescence, 18 h; TGF-beta stimulated, 500 pg/mL final | hit rate 1.2% among 410,000; also: % is scaled to controls: 0 for no effect and ±100 for the full control effect; nearly all actives have a fitted effect of over 65% in size
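TGF-beta reporter screen: HEPG2 CAGA-GFP, 1% FBS, 500 pg/mL TGF-beta final, 18 h; per-cell GFP summed per well; curves fitted and categorized by class.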
* = called active by the depositor. Calls follow the shape of the dose curve; as a rule, active = well fitted curve in the direction sought with a large enough effect; inconclusive = small, poorly fitted or top-dose-only effect, or another doubt; inactive = no such curve, though single readings can be large; an effect the other way counts as inactive or inconclusive. Potency is read from the fitted curve at half-maximal effect.

`Cc1cc(C)nc(N/N=C/C2=C(N3CCOCC3)C(=C\c3ccc(Cl)cc3)/CC2)n1` gave HepG2 tox -22.0%, DT40 TDP1 no CPT 16.4µM*, HT1080NT lethal -22.8%, HT1080 IDH1KD tx -23.5%, DT40 TDP1 CPT 23.1µM* and TGFb SMAD3 inh inconclusive.
COc1cc(=O)n2c(c1C(=O)NCc1ccsc1)CCN(Cc1nc3ccccc3[nH]1)CC2 was read as DT40 TDP1 no CPT -0.4% and DT40 TDP1 CPT -9.7%.
Screening Cc1ccc(NC(=O)N2CCCN(Cc3ccc(F)cc3)C2)cc1C returned HepG2 tox -89.7%, DT40 TDP1 no CPT inconclusive, HT1080NT lethal 14.6µM*, HT1080 IDH1KD tx 16.4µM*, DT40 TDP1 CPT inconclusive and TGFb SMAD3 inh -6.6%.
`Cc1cccc(C)c1NC(=S)NC(C)CCc1ccccc1` (centres undefined) gave HepG2 tox -16.2%, DT40 TDP1 no CPT 16.4µM*, HT1080NT lethal -6.7%, HT1080 IDH1KD tx -1.9%, DT40 TDP1 CPT inconclusive and TGFb SMAD3 inh -0.6%.
For Nc1ccc(S(=O)(=O)NC2(C(F)(F)F)NC(=O)N(Cc3ccccc3)C2=O)cc1 (centres undefined) the results were HepG2 tox 4.4%, DT40 TDP1 no CPT 12.5%, HT1080NT lethal 15.4%, HT1080 IDH1KD tx 16.9%, DT40 TDP1 CPT 9.0% and TGFb SMAD3 inh 2.5%.
`CC(=O)c1sc(NC(=O)CCS(=O)(=O)c2ccc(F)cc2)nc1C` gave HepG2 tox -97.1%, DT40 TDP1 no CPT 2.91µM*, HT1080NT lethal inconclusive, HT1080 IDH1KD tx inconclusive, DT40 TDP1 CPT 2.59µM* and TGFb SMAD3 inh inconclusive.
For CCOC(=O)CSc1nnc2n(C3CCCCC3)c(=O)c3c4c(sc3n12)CCCC4 the results were HepG2 tox 3.7%, DT40 TDP1 no CPT inconclusive, HT1080NT lethal 4.5%, HT1080 IDH1KD tx -1.0%, DT40 TDP1 CPT inconclusive and TGFb SMAD3 inh 0.4%.
For Cc1csc2sc(-c3ccnc(SCC(=O)NCc4ccccc4)n3)c(C)c12 the results were HepG2 tox -5.0%, DT40 TDP1 no CPT 0.731µM*, HT1080NT lethal 3.26µM*, HT1080 IDH1KD tx 2.31µM*, DT40 TDP1 CPT 0.731µM* and TGFb SMAD3 inh inconclusive.
Screening CC(=O)c1cccc(OCc2cc(C(=O)N(C)C(C)c3ccccn3)no2)c1 (centres undefined) returned HepG2 tox -24.7%, DT40 TDP1 no CPT inconclusive, HT1080NT lethal 5.7%, HT1080 IDH1KD tx -4.5%, DT40 TDP1 CPT inconclusive and TGFb SMAD3 inh -1.6%.
Screening CC1(C(=O)Nc2cccc(Oc3ccccc3)c2)Cc2c(-c3ccc4c(c3)OCO4)ccnc2O1 (centres undefined) returned HepG2 tox -1.8%, DT40 TDP1 no CPT 13µM*, HT1080NT lethal inconclusive, HT1080 IDH1KD tx inconclusive, DT40 TDP1 CPT inconclusive and TGFb SMAD3 inh inconclusive.
`CS(=O)(=O)N1N=C(c2ccc(Br)cc2)CC1c1cccs1` (centres undefined) gave HepG2 tox -8.4%, DT40 TDP1 no CPT 25.9µM*, HT1080NT lethal -4.8%, HT1080 IDH1KD tx -2.0%, DT40 TDP1 CPT 20.6µM* and TGFb SMAD3 inh -23.5%.
Screening COc1ccc(C2CC(c3ccc(Cl)cc3)Nc3nc(NC(=O)c4ccco4)nn32)cc1 (centres undefined) returned HepG2 tox 9.3%, DT40 TDP1 no CPT inconclusive, HT1080NT lethal -29.6%, HT1080 IDH1KD tx inconclusive, DT40 TDP1 CPT inconclusive and TGFb SMAD3 inh inconclusive.
For CCOc1ccc(C(C)=O)cc1CN1C(=O)C(=O)N(CC)C1=O the results were HepG2 tox 4.1%, DT40 TDP1 no CPT 10.5%, HT1080NT lethal 11.8%, HT1080 IDH1KD tx 5.9%, DT40 TDP1 CPT 3.3% and TGFb SMAD3 inh -6.5%.
For COc1ccc2[nH]cc(CCNc3cc(-c4ccc(C(=O)N(C)C)cc4)ncn3)c2c1 the results were DT40 TDP1 no CPT -16.6% and DT40 TDP1 CPT inconclusive.
CSc1cccc(NC(=O)CN(Cc2ccc(Cl)cc2)S(C)(=O)=O)c1 was read as HepG2 tox -16.3%, DT40 TDP1 no CPT inconclusive, HT1080NT lethal inconclusive, HT1080 IDH1KD tx inconclusive, DT40 TDP1 CPT -27.4% and TGFb SMAD3 inh -22.8%.
O=C(/C=C/c1ccc(S(=O)(=O)N2CCOCC2)cc1)N1CCN(c2ccc(F)cc2)CC1 was read as HepG2 tox -2.8%, DT40 TDP1 no CPT 3.66µM*, HT1080NT lethal -0.4%, HT1080 IDH1KD tx -7.8%, DT40 TDP1 CPT 7.31µM* and TGFb SMAD3 inh -7.9%.
